From PubChem BioAssay (Tox21)
Several values for one entry are separate records, joined by “and”; a condition that tells them apart may be missing. Equal values may be shown once. Results filed as inconclusive are left out. Activity calls are given as the source filed them. Unless noted, calls come from the whole dose curve; as a rule, active = well fitted curve in the direction sought with a large enough effect in the repeat runs; inconclusive = weak or mixed curves; inactive = no such curve, though single readings can be large; an effect the other way counts as inactive or inconclusive.

How the values were obtained:
[1] = qHTS assay to identify small molecule antagonists of the estrogen related receptor (ERR) signaling pathway from Tox21 library - cell viability counter screen (AID 1224834); note: nearly all actives have a fitted effect of over 30% in size
How it was run: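 Seeded ERR cells were rested 6 h at 37 C/5% CO2 before compounds, positive and negative controls or DMSO were added. Incubation continued for 17.5 h, and viability was then quantified by CellTiter-Fluor fluorescence.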

[2] = target: Luciferin 4-monooxygenase (Photinus pyralis) (UniProt P08659); assay: qHTS assay to identify small molecule inhibitors of firefly luciferase (AID 1224835); note: nearly all actives have a fitted effect of over 25% in size; note: potency is the fitted concentration of half-maximal effect
Luciferin 4-monooxygenase (Photinus pyralis), sequence (P08659 whole entry, looked up): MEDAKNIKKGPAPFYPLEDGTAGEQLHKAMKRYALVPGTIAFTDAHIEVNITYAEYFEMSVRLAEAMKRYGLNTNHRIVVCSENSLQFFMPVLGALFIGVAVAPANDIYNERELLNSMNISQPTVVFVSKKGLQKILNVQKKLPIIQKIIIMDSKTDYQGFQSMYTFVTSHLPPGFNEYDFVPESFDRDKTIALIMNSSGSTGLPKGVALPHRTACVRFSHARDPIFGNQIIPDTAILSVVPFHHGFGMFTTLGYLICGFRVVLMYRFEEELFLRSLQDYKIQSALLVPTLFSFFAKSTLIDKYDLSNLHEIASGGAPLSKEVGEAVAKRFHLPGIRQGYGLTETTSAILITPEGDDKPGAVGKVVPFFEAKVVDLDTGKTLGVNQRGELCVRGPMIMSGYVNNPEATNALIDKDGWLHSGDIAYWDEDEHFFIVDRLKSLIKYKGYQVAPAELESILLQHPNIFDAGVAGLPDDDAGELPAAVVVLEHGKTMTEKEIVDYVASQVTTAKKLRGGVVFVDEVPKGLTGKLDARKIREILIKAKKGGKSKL
How it was run: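 Quantitative HTS format; KM concentrations of both substrates. Purified P. pyralis FLuc activity quantified from luminescence images.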

[3] = qHTS assay to identify small molecule agonists of the constitutive androstane receptor (CAR) signaling pathway - cell viability counter screen (AID 1224836); note: series mostly up to about 92 µM; nearly all actives have a fitted effect of over 45% in size
How it was run: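 Compound titrations (15 concentrations) went onto HepG2-CYP2B6-hCAR cells 4 h after seeding, alongside PK11195 at a final 0.75 uM; a 23 h, 37 C/5% CO2 incubation preceded CellTiter-Fluor viability measurement.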

[4] = qHTS assay to identify small molecule antagonists of the constitutive androstane receptor (CAR) signaling pathway - cell viability counter screen (AID 1224837); note: series mostly up to about 92 µM; nearly all actives have a fitted effect of over 45% in size
How it was run: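 To flag cytotoxic false antagonists, HepG2 hCAR/CYP2B6-2.2kb cells were treated 23 hr with 15-concentration compound series and 50 nM CITCO at 37 C/5% CO2; CellTiter-Fluor fluorescence was the measured end point.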

[5] = target: Nuclear receptor subfamily 1 group I member 3 (Homo sapiens) (UniProt Q14994); assay: qHTS assay to identify small molecule antagonists of the constitutive androstane receptor (CAR) signaling pathway (AID 1224838);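 note: HepG2 cells stably expressing hCAR with CYP2B6 luciferase reporter stimulated by CITCO; nearly all actives have a fitted effect of over 40% in size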; note: potency is the fitted concentration of half-maximal effect
Nuclear receptor subfamily 1 group I member 3 (Homo sapiens), sequence (Q14994 whole entry, looked up): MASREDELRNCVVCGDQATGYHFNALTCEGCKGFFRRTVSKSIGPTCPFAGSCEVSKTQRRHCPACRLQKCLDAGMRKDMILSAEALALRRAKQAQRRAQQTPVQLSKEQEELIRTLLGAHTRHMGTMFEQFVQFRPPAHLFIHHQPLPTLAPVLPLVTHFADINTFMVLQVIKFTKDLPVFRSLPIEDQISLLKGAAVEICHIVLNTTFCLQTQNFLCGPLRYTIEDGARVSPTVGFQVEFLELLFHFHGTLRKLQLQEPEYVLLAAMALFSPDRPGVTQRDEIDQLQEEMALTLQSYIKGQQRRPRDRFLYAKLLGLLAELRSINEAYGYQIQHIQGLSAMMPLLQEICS
How it was run: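 Human hepatoma HepG2 cells expressing hCAR and a CYP2B6 promoter (2.2 kb) luciferase construct; compound titration (15 points) with 50 nM CITCO final, 24 h at 37 C/5% CO2; luminescence via ONE-Glo after 30 min at room temperature.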

[6] = target: Nuclear receptor subfamily 1 group I member 3 (Homo sapiens) (UniProt Q14994); assay: qHTS assay to identify small molecule agonists of the constitutive androstane receptor (CAR) signaling pathway (AID 1224839); note: nearly all actives have a fitted effect of over 15% in size; note: potency is the fitted concentration of half-maximal effect;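 for activation: HepG2 cells stably carrying human CAR and a CYP2B6 luciferase reporter; series mostly up to about 92 µM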
How it was run: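 In this screen, CAR-driven CYP2B6 promoter activity is measured by luminescence in HepG2-CYP2B6-hCAR cells after 24 h with test compounds and 0.75 uM PK11195 (final concentration).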

[7] = qHTS assay to identify small molecule antagonists of the estrogen related receptor signaling pathway with the pleiotropic PPARgamma coactivator (PGC) from Tox21 10K library - cell viability counter screen (AID 1224840; active = well fitted cell-killing curve with a large enough effect in the repeat runs, not every such curve was filed as active; note: nearly all actives have a fitted effect of over 40% in size)
How it was run: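 Seeded PGC/ERR cells (2,000/well, 6 h, 37 C/5% CO2) get compound by pin tool; 17.5 h incubation at 37 C; CellTiter-Fluor added, 30 min, fluorescence measured.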

[8] = qHTS assay to identify small molecule agonists of the hypoxia (HIF-1) signaling pathway - cell viability counter screen (AID 1224844; calls by dose curve; note: nearly all actives have a fitted effect of over 50% in size)
How it was run: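 HRE-bla ME-180; 0.5% dFBS; cpd 17 h, 37C, 5% CO2; CellTiter-Glo lum., 30 min RT, post-FRET read, same wells.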

[9] = qHTS assay to identify small molecule agonists of the hypoxia (HIF-1) signaling pathway (AID 1224846; active = well fitted activation curve with a large enough effect in the signal ratio in the repeat runs, not every such curve was filed as active; the % refers to the signal ratio)
How it was run: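 Reporter induction in HRE-bla ME-180 cells is taken as agonism: cells sit 5 hrs after plating, receive compounds or DMSO only, incubate 17 hrs at 37C under 5% CO2, and are loaded with CCF4-AM for beta-lactamase FRET measurement.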

[10] = qHTS assay to identify small molecule agonists of H2AX - cell viability counter screen (AID 1224847; calls by dose curve; note: top concentration of the series differs between compounds; nearly all actives have a fitted effect of over 30% in size)
How it was run: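 Read-out: CellTiter-Glo luminescence, 30 min RT. Cells: wild-type CHO-K1, 1000/well, 10% FBS, plated overnight at 37C. Treatment: 15 concentrations, 3 hr, 37C, 0.76% DMSO.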

[11] = qHTS RealTime-Glo MT Cell Viability Assay in HepG2 cells - 24 hour (AID 1224867); note: nearly all actives have a fitted effect of over 50% in size
How it was run: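 Cell number in HepG2 cultures estimated from NanoLuc luminescence generated by metabolic reduction of a prosubstrate by living cells. The homogeneous, nonlytic format allowed repeated reads at 0, 8, 16, 24, 32 and 40 h of compound exposure.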

[12] = qHTS RealTime-Glo MT Cell Viability Assay in HEK293 cells - 32 hour (AID 1224868); note: top concentration of the series differs between compounds; nearly all actives have a fitted effect of over 50% in size
How it was run: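 Homogeneous bioluminescent viability format in HEK293 cells (600 cells/well). Following 5 h at 37 C/5% CO2, 23 nL compound was pintooled; the signal was measured repeatedly during 40 h incubation.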

[13] = A CellTox Green Cytotoxicity Assay to monitor cytotoxicity in HEK293 cells - 0 hour (AID 1224869); note: nearly all actives have a fitted effect of over 50% in size
How it was run: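 Tox21 screen in HEK293: membrane-impermeant cyanine dye fluoresces on binding dead-cell DNA; compound pinned 5 h post-seeding, plates held at 37 C, signal read repeatedly through 40 h.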

[14] = qHTS RealTime-Glo MT Cell Viability Assay in HepG2 cells - 40 hour (AID 1224870); note: nearly all actives have a fitted effect of over 50% in size
How it was run: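 HepG2 cells mixed with RealTime-Glo MT reagents (NanoLuc plus cell-permeant prosubstrate) were seeded at 600 cells/well, incubated 5 h at 37 C/5% CO2, then pinned with compounds in DMSO; nonlytic luminescence tracked viability during 40 h treatment.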

[15] = target: Thyrotropin receptor (Homo sapiens) (UniProt P16473); assay: qHTS assay to identify small molecule agonists of the thyroid stimulating hormone receptor (TSHR) signaling pathway (AID 1224843; calls by dose curve; note: nearly all actives have a fitted effect of over 45% in size)
Thyrotropin receptor (Homo sapiens), sequence (P16473 whole entry, looked up): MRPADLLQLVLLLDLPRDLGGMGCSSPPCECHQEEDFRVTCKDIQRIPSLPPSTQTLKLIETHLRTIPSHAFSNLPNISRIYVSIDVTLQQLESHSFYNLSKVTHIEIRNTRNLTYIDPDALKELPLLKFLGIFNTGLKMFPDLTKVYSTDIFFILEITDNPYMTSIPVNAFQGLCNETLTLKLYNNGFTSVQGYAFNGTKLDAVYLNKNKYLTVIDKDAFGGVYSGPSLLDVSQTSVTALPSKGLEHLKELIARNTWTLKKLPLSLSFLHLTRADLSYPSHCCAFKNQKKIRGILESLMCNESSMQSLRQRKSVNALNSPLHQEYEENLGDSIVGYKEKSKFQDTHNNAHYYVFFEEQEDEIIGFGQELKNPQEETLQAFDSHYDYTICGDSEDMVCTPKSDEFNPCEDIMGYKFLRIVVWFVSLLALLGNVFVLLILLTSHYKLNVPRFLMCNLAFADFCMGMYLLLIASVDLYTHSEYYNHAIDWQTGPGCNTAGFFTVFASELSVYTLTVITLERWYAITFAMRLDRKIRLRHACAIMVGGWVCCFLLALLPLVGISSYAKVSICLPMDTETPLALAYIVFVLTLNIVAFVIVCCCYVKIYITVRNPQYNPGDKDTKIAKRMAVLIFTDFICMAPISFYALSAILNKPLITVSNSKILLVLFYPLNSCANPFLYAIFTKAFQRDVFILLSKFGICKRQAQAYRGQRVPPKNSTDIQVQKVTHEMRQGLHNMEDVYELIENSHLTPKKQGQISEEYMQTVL
How it was run: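 Compounds are titrated over 15 concentrations, in triplicate, onto TSHR-HEK293 cells seeded at 800/well. Plates sit 30 min at room temperature before cAMP-d2 and anti-cAMP cryptate are added; signal is read after a further hour.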

[16] = qHTS assay to identify small molecule agonists of H2AX (AID 1224845; active = well fitted activation curve with a large enough effect in the signal ratio in the repeat runs, not every such curve was filed as active; the % refers to the signal ratio)
How it was run: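 Wild-type CHO-K1 cells plated overnight, then exposed 3 hr at 37C to compounds at 15 concentrations (0.76% DMSO). Lysed, then HTRF anti-pH2AX(S139)-cryptate/anti-H2AX-d2 detection after 24 hr at room temperature; emissions 665 and 620 nm.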

Measured: Potency

Brc1cc(-c2ccc(Br)c(Br)c2Br)cc(Br)c1Br
active: [6] 24 µM
not listed: [15] | [16]
inactive: all other assays above

CC1=C(C=O)C(C)(C)CCC1
not listed: [9] | [12]
inactive: all other assays above

CCOC(=O)c1ccccc1C
not listed: [8] | [9]
inactive: all other assays above

Fc1c(F)c(F)c(Br)c(F)c1F
not listed: [9] | [12]
inactive: all other assays above

Cc1ccnc2ccccc12
not listed: [9] | [13]
inactive: all other assays above

O=C(O)c1cccc(O)c1
not listed: [13]
inactive: all other assays above

CCCOC(=O)c1ccc(C(=O)OCCC)nc1
active: [2] 35.6 µM
not listed: [9]
inactive: all other assays above

C=CC(C)=CCC=C(C)C
not listed: [9] | [15]
inactive: all other assays above

COCc1c(C(C)C)nc(C(C)C)c(/C=C/[C@@H](O)C[C@@H](O)CC(=O)O)c1-c1ccc(F)cc1
active: [5] 4.73 µM and 6.05 µM
not listed: [11] | [12] | [14]
inactive: all other assays above
